Measured values taken from PubChem BioAssay (Tox21).
“And” between values parts separate entries of the source, which are not always exact repeats. Equal entries are not always repeated. Records with an inconclusive call do not appear. Entries that show only a call come without a potency. Where a structure was tested more than once in an assay, its records may differ in their call. The source made the active and inactive calls. Calls come from the whole dose curve; as a rule, active = well fitted cell-killing curve with a large enough effect in the repeat runs; inconclusive = weak or mixed curves, or effect the other way; inactive = no such curve, though single readings can be large or run the other way.

Assay: qHTS assay to identify small molecule antagonists of the sonic hedgehog signaling (Shh) pathway - cell viability counter screen (AID 1259367); note: nearly all actives have a fitted effect of over 55% in size
Settings: NIH/3T3 Gli1-Luc viability, CellTiter-Fluor, 24 h; series mostly up to 92.4 µM
From the text: National Center for Advancing Translational Sciences [NCATS]
NIH Chemical Genomics Center [NCGC]
U.S. Environmental Protection Agency [EPA]
National Institutes of Environmental Health Sciences [NIEHS]
National Toxicology Program [NTP]
U.S. Food and Drug Administration [FDA]
The sonic hedgehog (Shh) pathway is essential for normal embryonic development. Dysregulation of the Shh pathway can cause severe developmental defects in organs. Therefore chemicals that interfere with the pathway are potential developmental toxicants. A cell line designated 3T3Gli1-Luc (DMB/OARSA/CFSAN/FDA, Laurel, MD), a NIH/3T3 derived clone containing stably integrated Gli1-Luc reporter is used to detect chemical interference of the Shh pathway, by changes in the expression of the firefly Luc gene under the control of the Gli1 transcriptional response element. This cell line was used to screen Tox21 libraries for identifying and prioritizing the potential developmental toxicants that interfere Shh pathway. Conditioned medium-stimulated mode was used to screen for chemicals inhibiting Shh signaling. The cytotoxicity of the compounds was tested in parallel by measuring the cell viability using CellTiter-Fluor assay system (Promega, Madison, WI) in the same wells.
Tox21 Assay Protocol Summary:
3T3 Gli1-Luc cells were dispensed at 2,000 per well in 5uL of culture medium into white solid bottom 1536-well plates (Greiner Bio-One, Monroe, NC) using a Multidrop Combi (Thermo Scientific, Waltham, MA) dispenser. The assay plates were incubated at 37 C and 5% CO2 for 4hr, and then 23nL of compounds dissolved in DMSO and positive control were transferred using a Pintool station (Wako, San Diego, CA). The compound transfer was followed by the addition of 1ul conditioned medium or assay buffer using two separate tips of Flying Reagent Dispenser (FRD, Aurora Discovery, San Diego, CA). The assay plates were incubated at 37C and 5% CO2 for 24hr. For viability read, after 23hr of compound treatment, 1uL of CellTiter-Fluor reagent (Promega Corporation, Madison, WI) was added to each well of the assay plates using Flying Reagent Dispenser (FRD, Aurora Discovery, San Diego, CA) and incubated the assay plates at 37C for 1hr. The fluorescence signal was quantified using a ViewLux plate reader (Perkin Elmer, Shelton, CT).
Potency is the fitted concentration of half-maximal effect.

Structure (SMILES)	Potency	viability change, negative = cytotoxic
COC(=O)[C@@H](N)CCCN/C(N)=N/[N+](=O)[O-]	inactive	–
BrCCc1ccccc1	inactive	–
CC(C)(O)C(Cl)(Cl)Cl	inactive	–
CCCCCCCC(=O)Cl	inactive	–
CC(=O)OCC1=C(C(=O)O)N2C(=O)[C@@H](N)[C@H]2SC1	–	0.909% [at 19 µM] (inactive)
NC1(c2ccccc2)CCCCC1	27.1 µM (active)	–
O=C(Cl)C(Cl)(Cl)Cl	inactive	–
O=C1C2CC=CCC2C(=O)N1SC(Cl)(Cl)Cl (stereo not given)	inactive and 13.5 µM (active)	–
C[C@H]1CCCC(=O)CCC/C=C/c2cc(O)cc(O)c2C(=O)O1	23.4 µM (active)	–
CCCCCCC(=O)CCCCCC/C=C/C[C@@H](O)[C@H](O)[C@@](N)(CO)C(=O)O	–	-0.502% [at 19 µM] (inactive)
CCOC(=O)c1ncn2c1CN(C)C(=O)c1c(I)cccc1-2	inactive	–
CCCOC(=O)Cc1ccc(OCC(=O)N(CC)CC)c(OC)c1	inactive	–
CCOC1Oc2ccc(OS(C)(=O)=O)cc2C1(C)C (stereo not given)	inactive	–
CC(=O)CN(CC(C)=O)N=O	inactive	–
C[C@H](N)C(=O)c1ccccc1	inactive	–
O=C1CCCCC1Cl (stereo not given)	inactive	–
CCCCCCC1CCOC1=O (stereo not given)	inactive	–
Cc1ccc2cc(C)ccc2c1	inactive	–
C=CC(=O)OCCN(C)C	inactive	–
CCc1ccc(C2CCNCC2)cc1	inactive	–

Structure (SMILES)	Potency	viability change, negative = cytotoxic
CCCCOC(C)=O	inactive	–
CN(C)C1CCCCC1	inactive	–
Cc1ccc(Cl)c(O)c1	inactive	–
CNC(=O)O/N=C(/CSC)C(C)(C)C	inactive	–
CN1COCN(Cc2cnc(Cl)s2)/C1=N\[N+](=O)[O-]	inactive	–
CC(C)C(C)(N)C#N (stereo not given)	inactive	–
CCN[C@@H](C)Cc1ccccc1	inactive	–
NCCOS(=O)(=O)O	inactive	–
O=CCCl	inactive	–
CCC1(CC)C(=O)C=CNC1=O	inactive	–
CC(C)(C)C(=O)Cl	inactive	–
Cc1cccc2sc3nncn3c12	inactive	–
CCOC(=O)CC(SP(=S)(OC)OC)C(=O)OCC (stereo not given)	inactive	–
O=C(Cl)c1ccccc1	inactive	–
O=C(O)C(F)(F)C(F)(F)C(F)(F)C(F)(F)C(F)(F)C(F)(F)F	inactive	–
CN(C)C(=O)Oc1cc(OC(=O)N(C)C)cc(C(O)CNC(C)(C)C)c1 (stereo not given)	inactive	–
O=C(Cl)C(Cl)Cl	inactive	–
COC(=O)c1ccc(CBr)cc1	inactive	–
C/C(=N\NC(=O)Nc1cc(F)cc(F)c1)c1ncccc1C(=O)O	inactive	–
CC(C)[C@]12CC(=O)[C@H](C)[C@H]1C2	inactive	–
